The values that follow come from PubChem BioAssay (NCI).

“And” between values parts separate entries of the source, which are not always exact repeats. Equal entries are not always repeated. This is part of a sample that, as a whole, favours compounds with a hit. Of some 83,000 tested, about 20% had one in any assay.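 48-hour exposure, single concentration, 96-well plates; percent growth endpoint where 0 means no net growth. Active: below 10.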 The source made the active and inactive calls.

Assay in all cases: NCI-60 one-dose screen, 48 h (100 = growth as untreated, 0 = no growth, -100 = all killed)
Common to all, as to settings: 10 µM unless noted

Test [1] concerns HCT-15 colon.
Test [2] has as its system HT29 colon.
The subject of test [3] is SNB-75 CNS.
Test [4] concerns SNB-19 CNS.
The test system of test [5] is U251 CNS.
In test [6] the test system is PC-3 prostate.
Test [7] deals with SK-MEL-5 melanoma.
In test [8] the test system is UACC-62 melanoma.
Test [9] has as its system LOX IMVI melanoma.
Test [10] concerns SK-MEL-28 melanoma.
The test system of test [11] is SK-MEL-2 melanoma.
The subject of test [12] is EKVX NSCLC.
Test [13] relates to SN12C renal.
Test [14] concerns UO-31 renal.
Test [15] has as its system TK-10 renal.
For test [16], the system named is ACHN renal.
Test [17] has as its system CAKI-1 renal.
The subject of test [18] is A498 renal.
Test [19] deals with CCRF-CEM leukemia.
Test [20] deals with MOLT-4 leukemia.

Consider `Cc1ncsc1CCO`, for which the growth was 111% (inactive) and 106% (inactive) in test [1]; 101% (inactive) and 95.6% (inactive) in test [2]; 111% (inactive) and 91.5% (inactive) in [3]; 108% (inactive) and 103% (inactive) in test [4]; 99.6% (inactive) and 99.8% (inactive) in test [5]; 103% (inactive) and 98.3% (inactive) in test [6]. The growth in [7] is 109% (inactive) and 98.2% (inactive); in [8], 111% (inactive) and 95.5% (inactive); in test [9], 97.6% (inactive) and 103% (inactive); in test [10], 116% (inactive) and 104% (inactive); in test [11] it was 96.1% (inactive) and 107% (inactive); in test [12], 112% (inactive) and 99.6% (inactive). The growth in [13] was 109% (inactive) and 96.6% (inactive); in test [14] it was 95.7% (inactive) and 89.7% (inactive); in [15], 103% (inactive) and 89.4% (inactive); in test [16] it was 107% (inactive); in test [17], 101% (inactive); in test [18], 81.3% (inactive) and 97.6% (inactive). Moreover, the growth in [19] is 39.9% (inactive) and 121% (inactive); in [20], 105% (inactive) and 116% (inactive).

In the case of `CCN(CC)CCCC(C)Nc1cnc(C(=O)Nc2cc(F)cc3cccnc23)cn1` (stereo not given), the growth in test [1] was 24.5% (inactive) and -32.9% (active); in test [2] it was 11.8% (inactive) and 5.33% (active); in test [3], 65.7% (inactive) and -54.3% (active); in test [4], 83.1% (inactive) and -87.9% (active); in test [5] it was 50.3% (inactive) and -76.1% (active); in test [6], 61% (inactive) and -52.7% (active). Moreover, the growth in test [7] is 70% (inactive) and -92.2% (active); in test [8], 0.997% (active) and 17.5% (inactive); in [9], 33.3% (inactive) and -48.5% (active); in test [10], 63.2% (inactive) and 22.7% (inactive); in test [11], 96.7% (inactive) and 50% (inactive); in test [12] it was 73.3% (inactive) and 19.2% (inactive). Also, the growth in [13] was 54.5% (inactive) and 1.53% (active); in test [14] it was 29.1% (inactive) and -91.5% (active); in test [15], 63.7% (inactive) and -48.8% (active); in test [16] it was 36.6% (inactive) and -2.97% (active); in [17], 36.7% (inactive) and -38.3% (active); in test [18], 63% (inactive). The growth in test [19] is 19.7% (inactive) and 3.49% (active); in test [20], 22% (inactive) and 10.4% (inactive).

Consider `CCC(O)c1ccccc1` (stereo not given), for which the growth in [1] is 113% (inactive) and 105% (inactive); in test [2] it was 104% (inactive) and 105% (inactive); in [3] it was 88% (inactive) and 97.5% (inactive); in [4] it was 110% (inactive) and 103% (inactive); in test [5], 102% (inactive); in test [6], 116% (inactive) and 102% (inactive). The growth was 107% (inactive) and 95.3% (inactive) in [7]; 111% (inactive) and 97.7% (inactive) in test [8]; 104% (inactive) and 108% (inactive) in test [9]; 75.7% (inactive) and 98.6% (inactive) in test [10]; 104% (inactive) in test [11]; 94.1% (inactive) and 110% (inactive) in test [12]. The growth is 98.1% (inactive) and 96.2% (inactive) in [13]; 98.8% (inactive) and 91.3% (inactive) in [14]; 113% (inactive) and 111% (inactive) in test [15]; 107% (inactive) and 111% (inactive) in [16]; -23.1% (active) and 97% (inactive) in test [17]; 88.5% (inactive) and 92.8% (inactive) in test [18]. Moreover, the growth is 103% (inactive) and 92% (inactive) in test [19]; 98.1% (inactive) and 78.8% (inactive) in test [20].

Turning to `CCN(CC)C(=S)SSC(=S)N(CC)CC`, the growth in [1] is 81.4% (inactive) and 109% (inactive); in test [2] it was 68.5% (inactive) and 94.4% (inactive); in test [3], 72.6% (inactive) and 93.2% (inactive); in [4], 85.4% (inactive) and 97% (inactive); in [5], 58.5% (inactive) and 100% (inactive); in [6], 68.5% (inactive) and 108% (inactive). Further, the growth is 40.2% (inactive) and 110% (inactive) in test [7]; 69.6% (inactive) and 105% (inactive) in test [8]; 53% (inactive) and 98.4% (inactive) in test [9]; 61.5% (inactive) and 106% (inactive) in test [10]; 103% (inactive) in test [11]; 89.1% (inactive) and 113% (inactive) in [12]. For the same molecule, the growth in test [13] is 78.9% (inactive) and 106% (inactive); in test [14], 63.3% (inactive) and 90.7% (inactive); in [15], 96.9% (inactive); in test [16], 71.1% (inactive) and 101% (inactive); in test [17], 76.4% (inactive) and 87.5% (inactive); in test [18] it was 83.7% (inactive) and 111% (inactive). Besides, the growth in test [19] is 16.9% (inactive) and 102% (inactive); in [20] it was 46% (inactive) and 93.2% (inactive).
